The test has as its target Tyrosine-protein kinase receptor UFO (Homo sapiens) (UniProt P30530). As to conditions: at 1 µM.
Chain of Tyrosine-protein kinase receptor UFO (Homo sapiens) (P30530 whole entry): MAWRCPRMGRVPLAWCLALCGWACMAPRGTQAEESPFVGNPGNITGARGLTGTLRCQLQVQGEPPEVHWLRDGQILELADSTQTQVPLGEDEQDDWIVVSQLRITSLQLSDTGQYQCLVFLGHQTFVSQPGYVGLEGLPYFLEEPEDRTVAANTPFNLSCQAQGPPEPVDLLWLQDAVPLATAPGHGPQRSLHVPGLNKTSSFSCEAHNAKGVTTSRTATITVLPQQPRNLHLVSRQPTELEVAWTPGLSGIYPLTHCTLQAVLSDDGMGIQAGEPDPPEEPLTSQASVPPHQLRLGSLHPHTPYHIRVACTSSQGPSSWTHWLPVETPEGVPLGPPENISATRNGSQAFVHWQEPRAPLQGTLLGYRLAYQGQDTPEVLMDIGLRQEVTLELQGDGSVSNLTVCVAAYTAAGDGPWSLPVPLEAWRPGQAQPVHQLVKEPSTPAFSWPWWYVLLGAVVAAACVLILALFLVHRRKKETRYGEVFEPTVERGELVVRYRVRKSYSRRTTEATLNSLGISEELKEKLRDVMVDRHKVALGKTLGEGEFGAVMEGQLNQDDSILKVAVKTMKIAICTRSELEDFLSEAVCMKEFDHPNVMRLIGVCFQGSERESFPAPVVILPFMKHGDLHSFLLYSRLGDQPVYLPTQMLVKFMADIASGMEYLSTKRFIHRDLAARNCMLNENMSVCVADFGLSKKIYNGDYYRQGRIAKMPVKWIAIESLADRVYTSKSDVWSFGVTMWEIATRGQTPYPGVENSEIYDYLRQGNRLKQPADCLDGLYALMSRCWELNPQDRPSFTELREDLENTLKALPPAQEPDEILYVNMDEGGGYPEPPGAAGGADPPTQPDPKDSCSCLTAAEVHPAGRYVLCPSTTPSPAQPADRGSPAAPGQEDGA
Consider `CNC(=O)c1cccc(C#Cc2cncnc2Nc2ccc(OCc3cccc(F)c3)c(Cl)c2)c1`, for which the inhibition is -0.81%.
In the case of `Fc1ccc(-c2cc(-c3c[nH]nc3-c3ccccn3)ccn2)cc1`, the inhibition was -8.99%.
For `CN1CCC(n2cnc(-c3ccc(F)cc3)c2-c2ccnc(Nc3ccccc3)n2)CC1` the value was -1.45%.
For `CCn1c(-c2nonc2N)nc2c(C#CC(C)(C)O)ncc(OC3CCNCC3)c21` the value was -4.23%; for `COc1cccc(-c2c[nH]c3c(N/N=C/c4ccncc4)ncnc23)c1`, 3.21%.
Next, `Cc1ccc2c(-c3ccnc(Nc4ccccc4)n3)c(-c3ccc(F)cc3)nn2n1`: -3.51%.
Turning to `COC(=O)Nc1nc2ccc(Oc3ccc(NC(=O)Nc4cccc(Cl)c4)cc3)cc2[nH]1`, the inhibition is 6.96%.
Next, `COc1ccc(-c2cc(-c3c[nH]nc3-c3ccccn3)ccn2)cc1`: -5.64%; `COc1cc(/C=N/Nc2ncnc3[nH]ncc23)ccc1O`: -3.87%.
For `[O-][S+]1CCN(Cc2ccc(-c3ccc4ncnc(Nc5ccc(OCc6cccc(F)c6)c(Cl)c5)c4c3)o2)CC1` the value was -4.13%; for `CCNC(=O)O[C@H]1CN[C@H](C#Cc2cc3ncnc(Nc4ccc(OCc5cccc(F)c5)c(Cl)c4)c3s2)C1`, -3.57%.
As to `CC1=C(C(=O)Nc2cc(Cl)c3[nH]ncc3c2)C(c2ccc(C(F)(F)F)cc2)CC(=O)N1` (stereo unspecified), the inhibition was -2.18%.
As for `c1ccc(-c2nc3n(c2-c2ccc4c(c2)OCO4)CCC3)nc1`, the inhibition was -5.46%.
Next, `CCOc1ccc2c(-c3ccnc(Nc4cccc(C(F)(F)F)c4)n3)cnn2n1`: -0.78%; `CCN1CCC(CC(=O)Nc2n[nH]c3nnc(-c4cccc(F)c4F)cc23)CC1`: 0.83%; `COc1ccc2[nH]c3c4[nH]c5ccc(OC)cc5c4c4c(c3c2c1)C(=O)NC4=O`: 40%.

For orientation: inhibition means the relative decrease from the control value, in per cent.

Source of the values: ChEMBL document CHEMBL1961873, “Compounds: GSK PKIS; Assays: Nanosyn kinase panel” (2012).
